The record followed here is PubChem BioAssay (NCI).

The structures appear in SMILES notation. The panel holds about 79,000 compounds, 15% with a hit somewhere; the sample as a whole holds those more often. Unmarked numbers belong to inactive results. Calls of active or inactive are those of the source. Rule as the data show it: active = growth inhibition above about 70%; inactive = the rest.

Experiment [1] can be described thus: NCI Yeast Anticancer Drug Screen. Data for the rad50 strain (AID 155).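 Also: 0% = growth of vehicle-only cultures of the same strain.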 The note with it: S. cerevisiae rad50 strain growth inhibition, hits give high values. In outline:
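A DNA repair-deficient yeast mutant serves as the test organism; compound-induced growth inhibition is calculated against vehicle-treated cells.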

A short description of experiment [2]: NCI Yeast Anticancer Drug Screen. Data for the mec2-1 strain (AID 157). Conditions: S. cerevisiae mec2-1 strain, hits give high values. In outline:
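Mutant yeast (mec2-1) grown with compound; growth inhibition relative to vehicle control reported.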

Experiment [3] in a line: NCI Yeast Anticancer Drug Screen. Data for the sgs1 mgt1 strain (AID 161).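 Also: 0% = growth of cultures given vehicle only.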 Conditions: S. cerevisiae sgs1 mgt1 strain, hits give high values. In outline: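 Percent growth inhibition was derived by comparing compound-exposed mutant yeast with vehicle-exposed cultures. The strain carries alterations in DNA damage repair.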
Experiment [4] can be described thus: NCI Yeast Anticancer Drug Screen. Data for the cln2 rad14 strain (AID 165).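 Also: 0% = growth equal to vehicle treated cultures.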 Conditions: S. cerevisiae cln2 rad14 strain, hits give high values. In short, it runs like this: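 Readout is yeast growth inhibition versus vehicle-treated controls, using a strain with cln2 and rad14 alterations exposed to compound.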
Experiment [5] is described as follows: NCI Yeast Anticancer Drug Screen. Data for the bub3 strain (AID 167). Conditions: S. cerevisiae bub3 mutant strain, hits give high values. In outline: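 Inhibition values come from growth of compound-treated mutant yeast normalised to vehicle-treated controls.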
Experiment [6] in a line: NCI Yeast Anticancer Drug Screen. Data for the mlh1 rad18 strain (AID 175). Conditions: S. cerevisiae mlh1 rad18 strain growth inhibition, hits give high values. In short, it runs like this:
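Genetically defined yeast (DNA repair-deficient) exposed to compounds; growth inhibition determined relative to vehicle.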

Where [7] appears, read: at 5.0 µM (retest, dose inferred, filed as 0.5).
[8] abbreviates: at 50.0 µM (retest, dose inferred, filed as 5.0).

For `CN(C)CC1(N)C(=O)NC(=O)NC1=O`, the growth inhibition in experiment [1] (setting [7]) is 3%; in experiment [1] (setting [8]), 10%; in experiment [1] (at 50.0 µM), 75.7% (active); in experiment [2] (setting [7]) it was 4%; in experiment [2] (setting [8]), 11%; in experiment [2] (at 50.0 µM), 78% (active). Moreover, the growth inhibition is 4% in experiment [3] (setting [7]); 8% in experiment [3] (setting [8]); 47.3% in experiment [3] (at 50.0 µM); -1% in experiment [4] (setting [7]); -1% in experiment [4] (setting [8]); 43.6% in experiment [4] (at 50.0 µM). For the same molecule, the growth inhibition in experiment [5] (setting [7]) was 0%; in experiment [5] (setting [8]), 8%; in experiment [5] (at 50.0 µM) it was 95.2% (active); in experiment [6] (setting [7]) it was -1%; in experiment [6] (setting [8]), 10%; in experiment [6] (at 50.0 µM), 46.2%.

Regarding `CN(C)CCBr`, the growth inhibition in experiment [1] (setting [7]) was 86% (active); in experiment [1] (setting [8]), 95% (active); in experiment [1] (at 50.0 µM), 38%; in experiment [2] (setting [7]), 16%; in experiment [2] (setting [8]), 92% (active); in experiment [2] (at 50.0 µM) it was 88.1% (active). In addition, the growth inhibition in experiment [3] (setting [7]) was 61%; in experiment [3] (setting [8]) it was 94% (active); in experiment [3] (at 50.0 µM) it was 92.9% (active); in experiment [4] (setting [7]), -1%; in experiment [4] (setting [8]) it was 84% (active); in experiment [4] (at 50.0 µM), 64.2%. In addition, the growth inhibition in experiment [5] (setting [7]) was -10%; in experiment [5] (setting [8]), 81% (active); in experiment [5] (at 50.0 µM) it was 55.6%; in experiment [6] (setting [7]) it was 49%; in experiment [6] (setting [8]), 95% (active); in experiment [6] (at 50.0 µM), 96.7% (active).

As to `OC1C2[C@@H](O)CCCN2C[C@@H](O)[C@H]1O` (some centres not stated), the growth inhibition in experiment [1] (setting [7]) was 15%; in experiment [1] (setting [8]), 21%; in experiment [1] (at 50.0 µM), -45.2%; in experiment [2] (setting [7]), 11%; in experiment [2] (setting [8]), 13%; in experiment [2] (at 50.0 µM), -59%. Moreover, the growth inhibition was 5% in experiment [3] (setting [7]); 14% in experiment [3] (setting [8]); -34.5% in experiment [3] (at 50.0 µM); 5% in experiment [4] (setting [7]); 20% in experiment [4] (setting [8]); 8.4% in experiment [4] (at 50.0 µM). The growth inhibition in experiment [5] (setting [7]) was 6%; in experiment [5] (setting [8]), 8%; in experiment [5] (at 50.0 µM), 4.95%; in experiment [6] (setting [7]), 14%; in experiment [6] (setting [8]), 58%; in experiment [6] (at 50.0 µM) it was -15.3%.

For the molecule `ClCC[Se](Cl)(Cl)c1ccccc1`, the growth inhibition in experiment [1] (setting [7]) was 33%; in experiment [1] (setting [8]), 75% (active); in experiment [1] (at 50.0 µM), 42.9%; in experiment [2] (setting [7]), 19%; in experiment [2] (setting [8]), 20%; in experiment [2] (at 50.0 µM) it was 55.6%. Moreover, the growth inhibition is 29% in experiment [3] (setting [7]); 48% in experiment [3] (setting [8]); 72% (active) in experiment [3] (at 50.0 µM); 25% in experiment [4] (setting [7]); 44% in experiment [4] (setting [8]); 60.5% in experiment [4] (at 50.0 µM). Besides, the growth inhibition in experiment [5] (setting [7]) was 6%; in experiment [5] (setting [8]), 46%; in experiment [5] (at 50.0 µM) it was 53.2%; in experiment [6] (setting [7]), 33%; in experiment [6] (setting [8]), 68%; in experiment [6] (at 50.0 µM) it was 86.2% (active).

As to `[Cl-].[Cl-].[Cl-].[O-]c1cccc2cccnc12.[O-]c1cccc2cccnc12.[O]=[Mo]`, the growth inhibition in experiment [1] (setting [7]) was 96% (active); in experiment [1] (setting [8]), 96% (active); in experiment [1] (at 50.0 µM), 87.5% (active); in experiment [2] (setting [7]) it was 73% (active); in experiment [2] (setting [8]) it was 73% (active); in experiment [2] (at 50.0 µM), 91.4% (active). Moreover, the growth inhibition is 72% (active) in experiment [3] (setting [7]); 72% (active) in experiment [3] (setting [8]); 89.2% (active) in experiment [3] (at 50.0 µM); 96% (active) in experiment [4] (setting [7]); 96% (active) in experiment [4] (setting [8]); 88.6% (active) in experiment [4] (at 50.0 µM). Besides, the growth inhibition in experiment [5] (setting [7]) is 64%; in experiment [5] (setting [8]), 64%; in experiment [5] (at 50.0 µM), 90.4% (active); in experiment [6] (setting [7]), 72% (active); in experiment [6] (setting [8]), 72% (active); in experiment [6] (at 50.0 µM), 87.7% (active).

In the case of `CC(=O)OC1=CC2=CC[C@H]3[C@@H]4CCC(=O)[C@@]4(C)CC(=O)[C@]3(S)[C@@]2(C)CC1`, the growth inhibition in experiment [1] (setting [7]) is 14%; in experiment [1] (setting [8]), 18%; in experiment [1] (at 50.0 µM), 77.5% (active); in experiment [2] (setting [7]) it was 3%; in experiment [2] (setting [8]), 8%; in experiment [2] (at 50.0 µM) it was 25.5%. Further, the growth inhibition in experiment [3] (setting [7]) is 8%; in experiment [3] (setting [8]), -20%; in experiment [3] (at 50.0 µM), -4.4%; in experiment [4] (setting [7]) it was -16%; in experiment [4] (setting [8]), -70%; in experiment [4] (at 50.0 µM) it was -15.7%. The growth inhibition is -8% in experiment [5] (setting [7]); -3% in experiment [5] (setting [8]); 60.6% in experiment [5] (at 50.0 µM); -13% in experiment [6] (setting [7]); 11% in experiment [6] (setting [8]); 54.1% in experiment [6] (at 50.0 µM).

`N#CN(Cc1ccccc1)C(c1ccccc1)(c1ccccc1)c1ccccc1.[I][Sn]([c]1ccccc1)([c]1ccccc1)[c]1ccccc1`: the growth inhibition in experiment [1] (setting [7]) was 99% (active); in experiment [1] (setting [8]) it was 96% (active); in experiment [1] (at 50.0 µM), 98.8% (active); in experiment [2] (setting [7]) it was 100% (active); in experiment [2] (setting [8]) it was 98% (active); in experiment [2] (at 50.0 µM), 98.8% (active). Also, the growth inhibition in experiment [3] (setting [7]) is 100% (active); in experiment [3] (setting [8]), 98% (active); in experiment [3] (at 50.0 µM), 99.5% (active); in experiment [4] (setting [7]), 99% (active); in experiment [4] (setting [8]) it was 94% (active); in experiment [4] (at 50.0 µM) it was 98.2% (active). Moreover, the growth inhibition in experiment [5] (setting [7]) is 99% (active); in experiment [5] (setting [8]), 95% (active); in experiment [5] (at 50.0 µM), 97.7% (active); in experiment [6] (setting [7]), 99% (active); in experiment [6] (setting [8]), 96% (active); in experiment [6] (at 50.0 µM), 97% (active).

As for `CC(=O)O[C@H]1C(=O)O[C@@H]2C[C@H]3C(C)=CC(=O)[C@@H](O)[C@]3(C)[C@H]3[C@@]4(O)OC[C@]32[C@@H]1[C@@H](C)[C@H]4O`, the growth inhibition in experiment [1] (setting [7]) is 21%; in experiment [1] (setting [8]) it was 86% (active); in experiment [1] (at 50.0 µM), 81% (active); in experiment [2] (setting [7]), 31%; in experiment [2] (setting [8]) it was 78% (active); in experiment [2] (at 50.0 µM) it was 51.2%. In addition, the growth inhibition in experiment [3] (setting [7]) was 17%; in experiment [3] (setting [8]) it was 82% (active); in experiment [3] (at 50.0 µM), 59.6%; in experiment [4] (setting [7]) it was 36%; in experiment [4] (setting [8]) it was 90% (active); in experiment [4] (at 50.0 µM) it was 74.2% (active). Moreover, the growth inhibition in experiment [5] (setting [7]) was 1%; in experiment [5] (setting [8]), 74% (active); in experiment [5] (at 50.0 µM) it was 60.4%; in experiment [6] (setting [7]), 20%; in experiment [6] (setting [8]) it was 93% (active); in experiment [6] (at 50.0 µM), 83.9% (active).

As to `COc1ccc2c(ccc3oc([N+](=O)[O-])cc32)c1`, the growth inhibition was 93% (active) in experiment [1] (setting [7]); 95% (active) in experiment [1] (setting [8]); 85.9% (active) in experiment [1] (at 50.0 µM); 96% (active) in experiment [2] (setting [7]); 97% (active) in experiment [2] (setting [8]); 91% (active) in experiment [2] (at 50.0 µM). Also, the growth inhibition in experiment [3] (setting [7]) was 93% (active); in experiment [3] (setting [8]), 94% (active); in experiment [3] (at 50.0 µM), 79.8% (active); in experiment [4] (setting [7]) it was 97% (active); in experiment [4] (setting [8]), 96% (active); in experiment [4] (at 50.0 µM) it was 85.2% (active). Also, the growth inhibition in experiment [5] (setting [7]) was 87% (active); in experiment [5] (setting [8]) it was 91% (active); in experiment [5] (at 50.0 µM), 68%; in experiment [6] (setting [7]), 95% (active); in experiment [6] (setting [8]), 96% (active); in experiment [6] (at 50.0 µM), 84.2% (active).
